# Data reported in the supplement of paper PMC11732987, “Enantioselective OTUD7B fragment discovery through chemoproteomics screening and high-throughput optimisation” (Communications Chemistry, 2025).
# Unmarked numbers belong to inactive results.
# What was measured:
# Assay in all cases: log2 ratio of Biotin-Ahx-Ub-VS probe labelling (fragment/DMSO); higher = less target engagement (more negative = stronger competition), active = hit call of the paper (q ≤ 0.05, log2 ratio ≤ -1)
# Settings in all cases: compound concentration: 200 uM; treatment time: 3 h
# USP42 = target: T1, USP42 (UniProt Q9H9J4)
# T1 sequence (whole entry): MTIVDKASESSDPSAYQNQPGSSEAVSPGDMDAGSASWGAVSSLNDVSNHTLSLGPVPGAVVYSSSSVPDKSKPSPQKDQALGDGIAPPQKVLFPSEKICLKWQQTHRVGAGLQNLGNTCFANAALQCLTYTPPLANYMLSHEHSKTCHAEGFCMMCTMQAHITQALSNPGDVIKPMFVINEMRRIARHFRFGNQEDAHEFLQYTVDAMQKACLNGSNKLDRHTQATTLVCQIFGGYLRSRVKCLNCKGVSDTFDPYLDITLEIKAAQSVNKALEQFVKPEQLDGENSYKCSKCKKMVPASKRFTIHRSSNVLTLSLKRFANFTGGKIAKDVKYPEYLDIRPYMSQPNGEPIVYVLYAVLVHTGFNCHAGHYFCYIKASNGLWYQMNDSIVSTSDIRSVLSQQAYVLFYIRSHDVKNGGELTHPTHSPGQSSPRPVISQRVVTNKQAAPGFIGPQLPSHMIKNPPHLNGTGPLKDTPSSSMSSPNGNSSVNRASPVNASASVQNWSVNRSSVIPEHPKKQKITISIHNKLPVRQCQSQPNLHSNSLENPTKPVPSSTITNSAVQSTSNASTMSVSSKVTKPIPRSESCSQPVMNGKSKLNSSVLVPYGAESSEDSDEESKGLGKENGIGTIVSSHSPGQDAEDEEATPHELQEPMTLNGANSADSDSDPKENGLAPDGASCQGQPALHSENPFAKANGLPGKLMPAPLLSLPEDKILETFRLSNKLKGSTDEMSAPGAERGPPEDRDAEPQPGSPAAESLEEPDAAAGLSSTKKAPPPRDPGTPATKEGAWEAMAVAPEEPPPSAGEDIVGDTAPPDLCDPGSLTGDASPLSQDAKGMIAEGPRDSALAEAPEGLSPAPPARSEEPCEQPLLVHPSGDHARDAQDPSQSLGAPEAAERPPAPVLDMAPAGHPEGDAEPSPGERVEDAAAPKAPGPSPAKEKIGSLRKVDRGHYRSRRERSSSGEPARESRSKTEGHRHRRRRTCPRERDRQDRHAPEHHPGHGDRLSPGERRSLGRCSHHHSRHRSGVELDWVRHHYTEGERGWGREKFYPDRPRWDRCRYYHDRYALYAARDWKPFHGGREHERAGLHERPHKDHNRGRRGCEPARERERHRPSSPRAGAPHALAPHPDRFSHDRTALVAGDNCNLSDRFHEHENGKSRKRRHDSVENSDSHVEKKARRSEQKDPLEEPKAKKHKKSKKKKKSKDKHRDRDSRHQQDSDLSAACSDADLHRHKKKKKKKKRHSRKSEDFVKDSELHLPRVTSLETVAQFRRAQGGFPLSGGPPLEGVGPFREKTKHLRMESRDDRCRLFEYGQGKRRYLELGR
# Procedure, shortened: (§1)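 Labelled DUBs from HEK293T lysate were NeutrAvidin-enriched, digested with LysC and trypsin, and run by diaPASEF LC-MS/MS. Before that, each 495 µg sample in Tris/CHAPS/IGEPAL buffer with protease inhibitors was treated in triplicate with fragment at 200 µM or vehicle for 3 h, then with Biotin-Ahx-Ub-VS at 0.5 µM final for 1 h. Values are average log2 ratios of fragment over vehicle by unpaired t-test, based on global-median-normalised Spectronaut label-free quantities from proteins with ≥2 unique peptides.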
# USP46 = USP46 (UniProt P62068)
# Sequence of USP46 (P62068 whole entry): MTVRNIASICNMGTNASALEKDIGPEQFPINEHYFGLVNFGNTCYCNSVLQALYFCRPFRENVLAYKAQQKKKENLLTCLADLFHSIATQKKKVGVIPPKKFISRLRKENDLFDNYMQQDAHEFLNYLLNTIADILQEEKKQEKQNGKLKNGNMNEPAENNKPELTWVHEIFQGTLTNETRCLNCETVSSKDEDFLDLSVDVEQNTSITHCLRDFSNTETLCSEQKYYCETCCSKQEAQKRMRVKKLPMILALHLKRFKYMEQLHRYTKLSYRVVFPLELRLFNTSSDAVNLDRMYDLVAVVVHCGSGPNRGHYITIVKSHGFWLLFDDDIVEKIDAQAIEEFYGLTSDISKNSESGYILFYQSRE
# Procedure, shortened: as §1
# USP47 = target: T2, USP47 (UniProt Q96K76)
# T2 sequence (whole entry): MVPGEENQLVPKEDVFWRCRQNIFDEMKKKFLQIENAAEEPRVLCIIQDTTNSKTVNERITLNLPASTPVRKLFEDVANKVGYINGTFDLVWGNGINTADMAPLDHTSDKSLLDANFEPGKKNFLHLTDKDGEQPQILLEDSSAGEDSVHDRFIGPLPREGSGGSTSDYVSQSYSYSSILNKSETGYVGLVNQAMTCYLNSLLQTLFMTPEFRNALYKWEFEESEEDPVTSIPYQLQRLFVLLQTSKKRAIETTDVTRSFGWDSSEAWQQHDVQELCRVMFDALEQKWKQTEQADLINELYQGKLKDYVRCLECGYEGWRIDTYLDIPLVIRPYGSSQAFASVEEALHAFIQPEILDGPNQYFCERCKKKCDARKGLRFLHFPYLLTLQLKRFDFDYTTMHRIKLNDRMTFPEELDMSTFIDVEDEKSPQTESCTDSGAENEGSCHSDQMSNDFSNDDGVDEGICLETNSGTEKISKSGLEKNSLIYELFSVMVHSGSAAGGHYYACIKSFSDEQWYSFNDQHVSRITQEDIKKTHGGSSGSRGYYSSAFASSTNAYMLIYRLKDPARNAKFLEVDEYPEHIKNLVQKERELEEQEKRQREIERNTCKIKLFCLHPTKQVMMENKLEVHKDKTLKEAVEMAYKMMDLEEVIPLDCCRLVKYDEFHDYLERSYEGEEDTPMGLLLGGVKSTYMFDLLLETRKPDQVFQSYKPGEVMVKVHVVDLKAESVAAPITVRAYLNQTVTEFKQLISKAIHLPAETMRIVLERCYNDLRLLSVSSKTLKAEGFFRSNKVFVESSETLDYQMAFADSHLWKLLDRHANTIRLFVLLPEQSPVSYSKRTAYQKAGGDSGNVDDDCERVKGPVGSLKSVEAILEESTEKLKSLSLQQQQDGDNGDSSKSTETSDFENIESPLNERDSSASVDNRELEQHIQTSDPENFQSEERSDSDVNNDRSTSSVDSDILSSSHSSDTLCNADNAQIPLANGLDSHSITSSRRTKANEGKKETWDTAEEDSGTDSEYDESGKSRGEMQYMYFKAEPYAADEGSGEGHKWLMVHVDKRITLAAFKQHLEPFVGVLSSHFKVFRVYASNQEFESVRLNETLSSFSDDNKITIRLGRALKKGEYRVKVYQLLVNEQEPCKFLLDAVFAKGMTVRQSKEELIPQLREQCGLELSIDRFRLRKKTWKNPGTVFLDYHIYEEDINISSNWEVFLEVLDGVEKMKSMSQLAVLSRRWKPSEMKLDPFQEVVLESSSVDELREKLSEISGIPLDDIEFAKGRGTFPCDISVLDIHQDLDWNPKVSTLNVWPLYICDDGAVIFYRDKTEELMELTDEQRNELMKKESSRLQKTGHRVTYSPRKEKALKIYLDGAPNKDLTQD
# Procedure, shortened: as §1
# USP48 = target: T3, USP48 (UniProt Q86UV5)
# T3 sequence (whole entry): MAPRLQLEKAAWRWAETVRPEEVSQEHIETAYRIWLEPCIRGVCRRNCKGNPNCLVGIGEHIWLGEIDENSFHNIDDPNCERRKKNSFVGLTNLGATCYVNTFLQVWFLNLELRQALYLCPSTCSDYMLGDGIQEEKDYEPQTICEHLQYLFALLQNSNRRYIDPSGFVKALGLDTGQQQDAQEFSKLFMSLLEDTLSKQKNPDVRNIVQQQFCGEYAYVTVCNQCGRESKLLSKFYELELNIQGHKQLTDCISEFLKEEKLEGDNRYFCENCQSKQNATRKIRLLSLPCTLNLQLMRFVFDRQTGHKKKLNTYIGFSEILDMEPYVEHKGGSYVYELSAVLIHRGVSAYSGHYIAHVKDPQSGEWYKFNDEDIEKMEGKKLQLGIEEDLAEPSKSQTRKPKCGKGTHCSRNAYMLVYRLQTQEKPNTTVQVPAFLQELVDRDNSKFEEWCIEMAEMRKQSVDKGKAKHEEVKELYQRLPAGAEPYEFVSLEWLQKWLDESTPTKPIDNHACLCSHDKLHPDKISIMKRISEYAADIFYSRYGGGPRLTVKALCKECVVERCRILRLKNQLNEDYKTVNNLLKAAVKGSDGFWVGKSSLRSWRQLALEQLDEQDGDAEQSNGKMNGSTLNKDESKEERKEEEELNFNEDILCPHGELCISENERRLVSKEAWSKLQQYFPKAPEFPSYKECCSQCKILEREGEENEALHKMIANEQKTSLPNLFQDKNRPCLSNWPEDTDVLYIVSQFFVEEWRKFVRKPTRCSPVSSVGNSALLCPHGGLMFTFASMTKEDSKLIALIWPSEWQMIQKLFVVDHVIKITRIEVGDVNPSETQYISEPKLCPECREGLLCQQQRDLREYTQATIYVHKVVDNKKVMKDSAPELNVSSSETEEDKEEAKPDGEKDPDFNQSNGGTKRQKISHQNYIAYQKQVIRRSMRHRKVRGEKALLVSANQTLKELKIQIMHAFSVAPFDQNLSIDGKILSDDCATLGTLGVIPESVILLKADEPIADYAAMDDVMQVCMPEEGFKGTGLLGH
# Procedure, shortened: as §1
# USP5 = target: T4, USP5 (UniProt P45974)
# T4 sequence (whole entry): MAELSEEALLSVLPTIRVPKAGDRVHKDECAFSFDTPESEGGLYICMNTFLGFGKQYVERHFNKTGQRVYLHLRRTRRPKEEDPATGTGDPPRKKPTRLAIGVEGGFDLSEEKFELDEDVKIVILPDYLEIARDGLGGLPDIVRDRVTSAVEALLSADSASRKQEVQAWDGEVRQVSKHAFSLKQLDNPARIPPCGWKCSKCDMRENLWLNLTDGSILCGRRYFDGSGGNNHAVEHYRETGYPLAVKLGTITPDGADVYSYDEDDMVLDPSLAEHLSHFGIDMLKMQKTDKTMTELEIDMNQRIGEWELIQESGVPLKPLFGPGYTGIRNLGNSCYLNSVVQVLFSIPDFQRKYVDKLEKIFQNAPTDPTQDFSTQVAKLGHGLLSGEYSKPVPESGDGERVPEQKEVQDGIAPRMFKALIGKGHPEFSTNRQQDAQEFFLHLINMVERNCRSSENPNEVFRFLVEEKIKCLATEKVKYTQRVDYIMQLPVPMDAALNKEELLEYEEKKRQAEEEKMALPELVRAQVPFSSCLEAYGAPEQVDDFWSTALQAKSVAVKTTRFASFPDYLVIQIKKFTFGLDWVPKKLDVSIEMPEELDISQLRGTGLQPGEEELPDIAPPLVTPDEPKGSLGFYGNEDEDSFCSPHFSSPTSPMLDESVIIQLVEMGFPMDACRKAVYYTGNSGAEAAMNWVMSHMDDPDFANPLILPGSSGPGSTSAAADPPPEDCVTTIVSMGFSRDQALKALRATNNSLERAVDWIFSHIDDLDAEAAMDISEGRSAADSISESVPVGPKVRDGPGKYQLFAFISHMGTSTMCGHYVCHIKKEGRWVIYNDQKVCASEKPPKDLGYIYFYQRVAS
# Procedure, shortened: as §1
# USP54 = USP54 (UniProt Q70EL1)
# Sequence of USP54 (Q70EL1 whole entry): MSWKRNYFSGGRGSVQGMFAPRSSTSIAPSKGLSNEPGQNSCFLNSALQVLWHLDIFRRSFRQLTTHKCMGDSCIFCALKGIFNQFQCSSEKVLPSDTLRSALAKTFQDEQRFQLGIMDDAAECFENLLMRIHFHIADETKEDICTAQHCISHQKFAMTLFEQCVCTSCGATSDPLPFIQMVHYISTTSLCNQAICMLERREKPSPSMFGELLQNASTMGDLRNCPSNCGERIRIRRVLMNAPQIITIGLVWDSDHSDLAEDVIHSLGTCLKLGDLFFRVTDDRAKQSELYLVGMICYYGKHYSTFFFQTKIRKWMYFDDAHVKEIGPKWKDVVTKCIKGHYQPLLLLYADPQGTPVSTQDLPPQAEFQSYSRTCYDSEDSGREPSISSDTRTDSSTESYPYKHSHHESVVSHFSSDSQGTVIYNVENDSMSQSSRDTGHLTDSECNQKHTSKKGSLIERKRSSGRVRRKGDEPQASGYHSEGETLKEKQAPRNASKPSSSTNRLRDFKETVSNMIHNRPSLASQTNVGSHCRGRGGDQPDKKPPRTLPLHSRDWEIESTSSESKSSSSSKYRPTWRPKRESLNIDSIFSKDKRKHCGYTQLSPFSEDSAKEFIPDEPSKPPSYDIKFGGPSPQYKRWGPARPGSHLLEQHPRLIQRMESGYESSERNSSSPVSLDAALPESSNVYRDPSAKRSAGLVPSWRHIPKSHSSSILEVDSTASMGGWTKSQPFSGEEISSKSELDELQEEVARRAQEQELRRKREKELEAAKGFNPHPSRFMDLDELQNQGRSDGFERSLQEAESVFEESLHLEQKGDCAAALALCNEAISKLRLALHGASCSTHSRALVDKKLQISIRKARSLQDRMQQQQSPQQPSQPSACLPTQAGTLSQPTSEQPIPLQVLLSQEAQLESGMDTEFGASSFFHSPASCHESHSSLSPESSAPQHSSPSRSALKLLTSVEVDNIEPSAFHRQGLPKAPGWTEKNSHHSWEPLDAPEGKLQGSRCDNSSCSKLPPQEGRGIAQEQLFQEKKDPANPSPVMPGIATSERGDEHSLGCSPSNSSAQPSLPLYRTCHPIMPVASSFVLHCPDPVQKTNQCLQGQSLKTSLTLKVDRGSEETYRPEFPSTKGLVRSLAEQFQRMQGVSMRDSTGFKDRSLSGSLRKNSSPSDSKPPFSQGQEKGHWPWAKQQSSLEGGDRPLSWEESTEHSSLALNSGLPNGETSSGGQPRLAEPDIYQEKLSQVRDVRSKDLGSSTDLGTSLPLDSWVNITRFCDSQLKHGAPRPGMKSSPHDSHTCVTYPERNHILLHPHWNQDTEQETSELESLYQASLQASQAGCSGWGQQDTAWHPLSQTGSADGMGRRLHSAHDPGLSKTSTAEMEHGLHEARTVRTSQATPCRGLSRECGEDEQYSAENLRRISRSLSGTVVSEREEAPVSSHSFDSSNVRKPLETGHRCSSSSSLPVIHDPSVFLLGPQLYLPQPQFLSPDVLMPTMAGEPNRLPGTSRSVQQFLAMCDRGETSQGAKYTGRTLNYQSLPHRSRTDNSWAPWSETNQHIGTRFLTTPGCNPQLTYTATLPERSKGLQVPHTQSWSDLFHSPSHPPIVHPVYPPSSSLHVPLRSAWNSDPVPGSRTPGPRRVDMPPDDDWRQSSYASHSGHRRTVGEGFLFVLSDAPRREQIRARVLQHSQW
# Procedure, shortened: as §1
# USP7 = USP7 (UniProt Q93009)
# Procedure, shortened: as §1
# USP8 = target: T5, USP8 (UniProt P40818)
# T5 sequence (whole entry): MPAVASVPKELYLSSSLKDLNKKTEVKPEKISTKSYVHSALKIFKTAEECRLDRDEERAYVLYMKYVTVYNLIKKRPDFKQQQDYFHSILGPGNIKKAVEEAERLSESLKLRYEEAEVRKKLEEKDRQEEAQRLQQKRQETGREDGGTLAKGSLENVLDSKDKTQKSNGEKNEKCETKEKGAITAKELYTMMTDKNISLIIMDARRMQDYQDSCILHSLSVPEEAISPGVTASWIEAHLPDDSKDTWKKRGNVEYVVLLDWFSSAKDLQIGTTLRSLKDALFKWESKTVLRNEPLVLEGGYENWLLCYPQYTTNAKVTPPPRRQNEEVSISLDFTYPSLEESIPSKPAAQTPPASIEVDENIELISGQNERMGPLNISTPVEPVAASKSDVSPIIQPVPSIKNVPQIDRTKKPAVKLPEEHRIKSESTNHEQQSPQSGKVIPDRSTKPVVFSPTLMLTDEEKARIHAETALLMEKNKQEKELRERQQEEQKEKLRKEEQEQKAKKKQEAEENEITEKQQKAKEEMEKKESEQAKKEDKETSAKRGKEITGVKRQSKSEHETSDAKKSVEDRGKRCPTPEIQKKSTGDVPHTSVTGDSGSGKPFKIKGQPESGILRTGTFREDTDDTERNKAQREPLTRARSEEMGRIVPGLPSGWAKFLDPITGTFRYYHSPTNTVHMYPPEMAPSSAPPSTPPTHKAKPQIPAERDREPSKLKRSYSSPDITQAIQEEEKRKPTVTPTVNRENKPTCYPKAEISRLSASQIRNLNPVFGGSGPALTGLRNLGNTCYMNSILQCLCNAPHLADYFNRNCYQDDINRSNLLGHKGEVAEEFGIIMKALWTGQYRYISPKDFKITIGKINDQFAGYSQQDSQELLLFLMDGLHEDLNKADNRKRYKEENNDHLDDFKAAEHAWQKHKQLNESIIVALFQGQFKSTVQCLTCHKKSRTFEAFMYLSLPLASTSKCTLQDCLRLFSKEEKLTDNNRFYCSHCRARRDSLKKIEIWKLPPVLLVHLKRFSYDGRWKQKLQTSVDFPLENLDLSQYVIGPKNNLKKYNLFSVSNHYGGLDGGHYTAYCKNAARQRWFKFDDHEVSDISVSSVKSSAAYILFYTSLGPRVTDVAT
# Procedure, shortened: as §1
# USP9X = USP9X (UniProt Q93008)
# Sequence of USP9X (Q93008 whole entry): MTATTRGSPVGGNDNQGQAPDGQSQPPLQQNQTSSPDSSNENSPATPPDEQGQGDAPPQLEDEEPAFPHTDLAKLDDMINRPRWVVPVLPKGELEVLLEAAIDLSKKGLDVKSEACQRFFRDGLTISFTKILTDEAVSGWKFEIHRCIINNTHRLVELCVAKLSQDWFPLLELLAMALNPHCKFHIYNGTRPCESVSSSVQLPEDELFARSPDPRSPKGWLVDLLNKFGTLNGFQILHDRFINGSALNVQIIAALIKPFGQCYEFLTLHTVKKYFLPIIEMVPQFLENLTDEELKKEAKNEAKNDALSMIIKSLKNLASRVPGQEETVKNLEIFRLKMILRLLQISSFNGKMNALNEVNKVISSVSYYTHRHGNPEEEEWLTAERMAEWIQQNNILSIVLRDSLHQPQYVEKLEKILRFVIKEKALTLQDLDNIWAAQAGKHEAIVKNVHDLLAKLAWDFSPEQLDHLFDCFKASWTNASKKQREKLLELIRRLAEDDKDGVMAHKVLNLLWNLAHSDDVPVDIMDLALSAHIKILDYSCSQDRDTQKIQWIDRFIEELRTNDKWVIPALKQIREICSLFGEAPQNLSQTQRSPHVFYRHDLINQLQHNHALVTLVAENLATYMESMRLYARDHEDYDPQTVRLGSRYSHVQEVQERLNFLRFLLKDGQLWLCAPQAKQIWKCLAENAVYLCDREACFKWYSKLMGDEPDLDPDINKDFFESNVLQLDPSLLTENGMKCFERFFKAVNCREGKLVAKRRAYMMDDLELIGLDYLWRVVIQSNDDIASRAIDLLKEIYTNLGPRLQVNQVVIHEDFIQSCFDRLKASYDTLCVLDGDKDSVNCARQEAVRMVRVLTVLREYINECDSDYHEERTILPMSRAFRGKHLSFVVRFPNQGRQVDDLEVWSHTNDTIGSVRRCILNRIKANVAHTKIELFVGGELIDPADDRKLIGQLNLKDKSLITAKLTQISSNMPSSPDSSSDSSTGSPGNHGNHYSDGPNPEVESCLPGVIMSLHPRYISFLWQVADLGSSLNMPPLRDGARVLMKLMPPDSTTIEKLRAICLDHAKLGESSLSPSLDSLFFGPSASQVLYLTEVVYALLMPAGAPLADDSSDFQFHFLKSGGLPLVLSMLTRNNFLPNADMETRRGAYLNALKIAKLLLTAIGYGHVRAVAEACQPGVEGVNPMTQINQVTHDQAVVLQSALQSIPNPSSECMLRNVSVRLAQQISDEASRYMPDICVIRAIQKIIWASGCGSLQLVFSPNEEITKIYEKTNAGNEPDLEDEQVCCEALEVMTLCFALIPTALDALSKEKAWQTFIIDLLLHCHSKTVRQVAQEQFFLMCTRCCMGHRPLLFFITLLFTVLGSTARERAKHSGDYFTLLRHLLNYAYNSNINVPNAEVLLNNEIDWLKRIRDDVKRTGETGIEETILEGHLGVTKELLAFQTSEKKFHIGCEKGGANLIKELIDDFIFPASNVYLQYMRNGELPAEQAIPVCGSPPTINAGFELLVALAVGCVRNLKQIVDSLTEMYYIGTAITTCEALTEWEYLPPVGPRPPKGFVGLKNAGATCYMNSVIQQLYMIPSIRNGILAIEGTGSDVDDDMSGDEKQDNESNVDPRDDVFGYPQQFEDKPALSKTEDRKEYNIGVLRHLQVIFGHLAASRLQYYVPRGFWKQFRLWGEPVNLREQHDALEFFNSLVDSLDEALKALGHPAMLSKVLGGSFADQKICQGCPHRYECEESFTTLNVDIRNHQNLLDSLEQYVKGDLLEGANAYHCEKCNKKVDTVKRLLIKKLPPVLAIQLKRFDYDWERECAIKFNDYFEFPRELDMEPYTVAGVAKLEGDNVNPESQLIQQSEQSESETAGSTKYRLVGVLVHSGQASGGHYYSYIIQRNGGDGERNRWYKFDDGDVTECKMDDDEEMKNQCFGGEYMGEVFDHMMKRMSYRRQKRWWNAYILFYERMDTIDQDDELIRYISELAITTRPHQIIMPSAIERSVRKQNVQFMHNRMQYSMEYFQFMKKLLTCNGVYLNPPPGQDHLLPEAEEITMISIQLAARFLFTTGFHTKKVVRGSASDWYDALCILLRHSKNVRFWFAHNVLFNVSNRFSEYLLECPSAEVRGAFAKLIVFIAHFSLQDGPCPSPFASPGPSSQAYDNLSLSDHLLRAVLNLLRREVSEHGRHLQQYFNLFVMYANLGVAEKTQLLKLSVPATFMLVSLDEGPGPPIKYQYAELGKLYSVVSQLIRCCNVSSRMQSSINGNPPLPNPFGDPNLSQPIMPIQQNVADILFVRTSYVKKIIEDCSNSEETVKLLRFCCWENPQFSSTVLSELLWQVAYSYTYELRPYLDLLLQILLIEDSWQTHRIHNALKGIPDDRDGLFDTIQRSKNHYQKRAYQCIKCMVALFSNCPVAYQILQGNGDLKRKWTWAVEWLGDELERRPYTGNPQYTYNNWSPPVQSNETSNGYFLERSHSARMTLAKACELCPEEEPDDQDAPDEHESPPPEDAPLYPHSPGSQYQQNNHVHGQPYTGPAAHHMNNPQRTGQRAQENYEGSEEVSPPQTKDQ
# Procedure, shortened: as §1
# UniProt O00487 = target: UniProt O00487
# Sequence of UniProt O00487 (O00487 whole entry): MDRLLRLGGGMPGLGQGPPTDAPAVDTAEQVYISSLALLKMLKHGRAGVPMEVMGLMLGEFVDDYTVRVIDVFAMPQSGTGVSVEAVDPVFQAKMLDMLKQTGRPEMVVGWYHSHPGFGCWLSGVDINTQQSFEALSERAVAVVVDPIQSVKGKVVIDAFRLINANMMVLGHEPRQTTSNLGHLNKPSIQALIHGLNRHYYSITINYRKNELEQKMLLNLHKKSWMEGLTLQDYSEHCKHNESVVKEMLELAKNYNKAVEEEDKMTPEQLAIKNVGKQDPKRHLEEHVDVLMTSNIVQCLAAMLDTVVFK
# Procedure, shortened: as §1
compound,measurement,setting,value
Cl.Cn1nccc1C(NC(=O)CCl)c1ccccc1 (stereo not given),log2 ratio of Biotin-Ahx-Ub-VS probe labelling,USP42,0.0316
same,log2 ratio of Biotin-Ahx-Ub-VS probe labelling,USP46,0.114
same,log2 ratio of Biotin-Ahx-Ub-VS probe labelling,USP47,-1.1 (active)
same,log2 ratio of Biotin-Ahx-Ub-VS probe labelling,USP48,-0.11
same,log2 ratio of Biotin-Ahx-Ub-VS probe labelling,USP5,0.239
same,log2 ratio of Biotin-Ahx-Ub-VS probe labelling,USP54,0.34
same,log2 ratio of Biotin-Ahx-Ub-VS probe labelling,USP7,-0.284
same,log2 ratio of Biotin-Ahx-Ub-VS probe labelling,USP8,-0.582
same,log2 ratio of Biotin-Ahx-Ub-VS probe labelling,USP9X,-0.0773
same,log2 ratio of Biotin-Ahx-Ub-VS probe labelling,UniProt O00487,-0.0868
